Compound activity as filed in PubChem BioAssay.
MOR-DOR ag: agonists of OPRM1-OPRD1 heterodimerization, primary screen, cell-based, luminescence; cells; activation, % at 9.3 µM; actives 0.3% (n = 340,000); AID 504326, 2011;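 note: 0% = vehicle-treated cells and 100% = reference agonist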
HTR5A ag: HTR5A agonists in luminescence cell assay, primary screen, counter-screen for OPRM1-OPRD1 heterodimer agonist project, full-deck HTS; actives 0.61% (n = 340,000); activation, % at 9.3 µM; cell-based; AID 504692, 2011; in the data active = activation mostly above about 9.5%, no sharp cut-off; inactive = mostly below about 7.6%;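 note: 0% = cells with vehicle only and 100% = reference agonist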
PvdQ acylase: P. aeruginosa PvdQ acylase inhibitors, primary screen, biochemical, fluorescence, plate reader and imaging, single point; purified PvdQ acylase; inhibition, % at 10 µM; actives 0.063% (n = 340,000); AID 488965, 2010; in the data active = inhibition above about 30%, passing the limit was not always enough;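 note: 0% = vehicle neutral wells and 100% = reference inhibitor wells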
HTR5A inv ag: HTR5A inverse agonists in luminescence cell assay, primary screen, counter-screen for OPRM1-OPRD1 heterodimer inverse agonist project, full-deck HTS; 5-hydroxytryptamine receptor 5A (Homo sapiens), P47898; HTR5A cell line, inverse agonism; inhibition, % at 9.3 µM; actives 0.083% (n = 340,000); AID 504634, 2011; in the data active = inhibition mostly above about 23%, no sharp cut-off; inactive = mostly below about 18%;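 note: 0% = cells with DMSO and 100% = no-cell wells with DMSO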
OPRM1-OPRD1 inv: inverse agonists of MOR-DOR heterodimerization, primary screen, cell-based, luminescence. cell-based MOR-DOR heterodimer luminescence, inverse agonism. actives 0.21% (n = 340,000). inhibition, % at 9.3 µM; in the data active = inhibition above about 22%, passing the limit was not always enough;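 note: 0% = cells with DMSO and 100% = wells without cells with DMSO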
Yeast superoxide: reduction of superoxide in aged yeast, primary screen, HTS | S. cerevisiae aged cells, superoxide DHE fluorescence; hits give low values | superoxide response (% of plate mean), % at 10 µM | actives 0.18% (n = 330,000) | AID 2690, 2010;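 active = superoxide response under a set limit, about three screen SD below normal, cut at about 65% in these data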;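 note: yeast aged for seven days with compound at 30 °C before DHE staining; 100% = average MFI of all compound-treated wells on the plate with controls excluded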
MOR-DOR ag conf: agonists of MOR-DOR heterodimerization, confirmation, cell-based, luminescence | shares compounds with MOR-DOR ag | cells, luminescence complementation | activation, % at 9.3 µM | actives 45% (n = 830) | AID 504904, 2011;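 note: 0% = vehicle-treated cells and 100% = reference agonist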
HTR5A ag ctr2: HTR5A agonists in cells, counter-screen for OPRM1-OPRD1 heterodimer agonist project, cell-based, luminescence | shares compounds with MOR-DOR ag | HTR5A agonist counterscreen | activation, % at 9.3 µM | actives 8% (n = 830); in the data active = activation above about 17%;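 note: 0% = vehicle-treated cells and 100% = reference agonist response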
The depositor's hits bear a star; i = inactive; · = no result shown. In the library only some 1.3% were active in any assay of this set; here they are far more common. Cut-off read from the data, not from the text of the source, unless noted: active = activation above about 18%; inactive = the rest.

SMILES | MOR-DOR ag | HTR5A ag | PvdQ acylase | HTR5A inv ag | OPRM1-OPRD1 inv | Yeast superoxide | MOR-DOR ag conf | HTR5A ag ctr2
C/C=C(\C)CN1CCC(n2nccc2NC(=O)CCc2ccccc2)CC1 | 20* | -4 | -2 | 7 | -110 | 101 | 3 | -2
COC(=O)C1=C(C)N(CCCC(=O)O)C(=O)NC1c1ccccc1OS(=O)(=O)c1ccc([N+](=O)[O-])cc1 (stereo unspecified) | 51* | 0 | 3 | 0 | -300 | · | 46* | 2
CCOC(=O)C1=C(C)N(CCCC(=O)O)C(=O)NC1c1ccccc1OS(=O)(=O)c1ccccc1[N+](=O)[O-] (stereo unspecified) | 56* | 3 | -1 | -8 | -324 | 106 | 10 | 9
COc1cc(CNC(C)c2ccccc2)cc(Cl)c1OCC(=O)Nc1ccccc1 (stereo unspecified) | 21* | -4 | 4 | 10 | -118 | 142 | 12 | 12
CCOc1ccc(/C(C)=N\NC(=O)Cc2ccccc2)cc1 | -1 | -3 | 4 | -12 | 6 | 95 | · | ·
CC1(c2ccccc2)CC(C)(C)N2C(=O)C3(C(C#N)=C(N)Oc4cc(O)ccc43)c3cccc1c32 (stereo unspecified) | 20* | 1 | 2 | -3 | -106 | 112 | 47* | 4
Nc1ccc2c(c1Cl)C(=O)c1ccc(N)c(Cl)c1C2=O | -3 | -4 | -1 | 14 | 16 | · | · | ·
COc1ccc(-c2nc(CN3CCC(C(=O)NC4CCCC4)CC3)c(C)o2)cc1OC | 110* | 0 | -5 | 1 | i | 88 | 18* | 1
COCCN(C(=O)CSc1nnc(-c2ccc(C(C)(C)C)cc2)n1N)c1c(N)n(CC(C)C)c(=O)[nH]c1=O | -3 | -4 | -9 | 10 | 15 | 100 | · | ·
CC1CCN(CC(=O)N2CCCc3c2c(=O)oc2ccc(OCc4ccccc4)cc32)CC1 | 27* | 13* | 9 | 23 | -160 | 95 | 32* | -4
Nc1nonc1C(=O)NCCNCc1c(OCc2ccccc2F)ccc2ccccc12 | 22* | 2 | -7 | -6 | -118 | 83 | 121* | 6
CC(C)C(NC(=O)c1c(F)cccc1F)C(=O)N1CCN(c2ccccc2F)CC1 (stereo unspecified) | -1 | 6 | 8 | -38 | 6 | 99 | · | ·
Cc1ccc(NC(=O)c2nnn(CC(=O)Nc3ccc4c(c3)OCO4)c2N)cc1C | 23* | 8 | -12 | -29 | -116 | 91 | 9 | 4
c1ccc(CNc2c3ccccc3nc3ccccc23)cc1 | 22* | -1 | -6 | 5 | -122 | 89 | 1 | -2
Cc1cccc(C(=O)NNC(=O)c2cc3cc4ccccc4nc3s2)c1 | 22* | 2 | 10 | -5 | -94 | 107 | 5 | 16
CC(=O)Nc1ccc(/C=C(\C#N)C(=O)NC2CCCCC2)cc1 | 0 | 0 | -5 | -1 | -1 | 101 | · | ·
CC(=O)Nc1ccc(NC(=O)Nc2ccc3c(c2)N(C)C(=O)CS3)cc1 | 21* | 2 | -8 | -5 | -150 | 101 | 3 | 2
COC(=O)C1=C(C(=O)OC)[N+]2=C3N(C(=O)NC2(C)C)[C@H](CO)C[C@@]32c3ccccc3N(Cc3ccccc3)[C@@H]12 | 2 | -1 | -15 | 3 | -10 | 93 | · | ·
COc1ccc(S(=O)(=O)N2CCCCCC2)cc1NC(=O)CN(C)Cc1ccc2c(c1)OCO2 | -3 | 5 | 9 | 1 | 10 | 110 | · | ·
O=C(Nc1cccc(-c2nc3ccccc3[nH]2)c1)c1cccc(NC(=O)c2ccco2)c1 | 88* | 7 | -10 | 13 | -459 | 94 | -2 | -1
Cc1ccc(NC(=O)CNC(=O)c2sc3ccccc3c2Cl)nc1 | 26* | 2 | -13 | -4 | -135 | 89 | 0 | -1
